# Data taken from PubChem BioAssay (NCATS).
# Records with an inconclusive call do not appear. Where a call stands in place of a potency, no number is given. Calls of active or inactive are those of the source. Calls come from the whole dose curve; as a rule, active = well fitted inhibition curve with a large enough effect; inconclusive = small, poorly fitted or top-dose-only effect; inactive = no such curve, though single readings can be large or run the other way.
# Test: BET inhibitor-based combinations targeting novel dependencies in MECOM-rearranged (r) AML: UCSD-AML1 cell line (AID 2202235); note: nearly all actives have a fitted effect of over 40% in size
# Settings: UCSD-AML1 AML cells viability, CellTiter-Glo, 48 h; series mostly up to 46 µM
# Description: Ecotropic viral insertion site 1 (EVI1) is located on chromosome 3q26.2 as part of the MECOM (MDS and EVI1 complex) locus. Under normal hematopoiesis, EVI1 is a regulator of hematopoietic stem cell maintenance and self-renewal and EVI1 levels decrease as the cells differentiate. In approximately 5-10% of de novo acute myeloid leukemia (AML) EVI1 is aberrantly expressed, including Chromosomal inv(3)(q21;q26.2) or t(3;3)(q21;q26.2) alterations (MECOM-r) that account for about 50% of AML with EVI1 overexpression 31. AMLs with high levels of EVI1 have a poor prognosis and an overall survival time averaging between 10-14 months. EVI1 overexpression confers resistance in leukemia cells, highlighting the need to develop new targeted therapies for EVI1 overexpressing AMLs. Here, we performed an unbiased chemical drug screening by evaluating the single agent activity of a collection of 2,480 oncology-focused, approved and investigational drugs (NCATS Mechanism Interrogation Plates, MIPE v5.0) against a panel of seven AML cell lines. These included four MECOM-r cell-lines (AML-191, AML-194, UCSD-AML1 and HNT-34) and three non-MECOM-r AMLs (MV4-11, OCI-AML3 and SET-2). Exploiting the mechanistic redundancy built in the library, we identified target-level sensitivities in MECOM-r AML cells and relative activity as compared to other AML subtypes.
# A collection of 2480 mechanistically annotated dugs (MIPE v5.0) was used to screen four 3q26.2 rearranged AML cell lines and three non-3q26.2 rearranged AML cell lines. This library purposely exploits redundancy by including multiple inhibitors of key onco-targets, while simultaneously encompassing mechanistic diversity, targeting more than 800 distinct mechanisms of action. Briefly, cells were seeded in 5 uL of growth media using a Multidrop Combi dispenser into 1536 well white polystyrene tissue culture treated plates (Corning) at a density of 500cells/well. For each cell-line, for each of the 2480 drugs in MIPE v5.0 library, an 11-point dose curve was generated via a 1536 pin-tool. Plates were incubated for 48 hr at standard incubator conditions, covered by a stainless steel gasketed lid to prevent evaporation. Cell viability was determined by luminescence based, Cell Titer Glo assay (Promega). In detail, 3 uL of Cell Titer Glo were added to each well and plates were incubated at room temperature for 15 min with a stainless-steel lid in place. Luminescence readings were taken using a Viewlux (PerkinElmer) with a 2 s exposure time per plate. Compound dose-response curves were normalized to DMSO and empty well controls on each plate. Quantitative drug activity data from dose-response curves was determined utilizing area Under the Curve (AUC) and Z-transformed AUC (Z-AUC, a mean-centering transformation applied to each individual cell-line screened).
# Potency is the fitted concentration of half-maximal effect.
row,SMILES,Potency
1,CC(=O)NC[C@H]1CN(c2ccc(N3CCOCC3)c(F)c2)C(=O)O1,inactive
2,FC(F)(F)c1ccc(/C=C/c2nc(COc3ccc(CCCCn4ccnn4)cc3)co2)cc1,inactive
3,O=C(O)C[C@H](O)C[C@H](O)/C=C/c1c(C2CC2)nc2ccccc2c1-c1ccc(F)cc1,2.63 µM (active)
4,CCc1nc(C(N)=O)c(Nc2ccc(N3CCC(N4CCN(C)CC4)CC3)c(OC)c2)nc1NC1CCOCC1,2.63 µM (active)
5,Cc1cn2cc(C(=O)N(C)CCO)cc(N[C@@H]3CCOc4cccc(C)c43)c2n1,inactive
6,CCn1nnc2c(N3CCOCC3)nc(-c3ccc(NC(=O)Nc4ccc(C(=O)N5CCN(C)CC5)cc4)cc3)nc21,0.186 µM (active)
7,COc1ccc(N(C)c2nc(C)nc3ccccc23)cc1,0.0118 µM (active)
8,COc1cc2nc(-c3cc(F)ccc3O)nc(N[C@@H]3CNC[C@H]3C(C)(C)O)c2cc1OC,4.17 µM (active)
9,Oc1cc2c(cc1O)C1c3ccc(O)c(O)c3OCC1(O)C2 (stereo not given),20.9 µM (active)
10,O=C(O)[C@H](Cc1c[nH]c2ccccc12)N1C(=O)c2ccccc2C1=O,3.32 µM (active)
11,COc1cc(N2CCC(N(C)C)CC2)ccc1Nc1ncc(Cl)c(Nc2ccccc2P(C)(C)=O)n1,2.63 µM (active)
12,CC(C)(C#N)c1cc(Cn2cncn2)cc(C(C)(C)C#N)c1,inactive
13,COc1ccc2[nH]cc(CCNC(C)=O)c2c1,inactive
14,Cc1ccc(-c2cc(C(F)(F)F)nn2-c2ccc(S(N)(=O)=O)cc2)cc1,inactive
15,C[C@@H](c1ccc2nccn2c1)n1nnc2ncc(-c3cnn(C)c3)nc21,inactive
16,COc1ccc(CCN(C)CCCC(C#N)(c2ccc(OC)c(OC)c2)C(C)C)cc1OC (stereo not given),16.6 µM (active)
17,CN1C(C(=O)Nc2ccccn2)=C(O)c2sc(Cl)cc2S1(=O)=O,inactive
18,Nc1nc(OCc2cc(Br)cs2)c2[nH]cnc2n1,inactive
19,Cn1cc(-c2ccc(F)c(C(F)(F)F)c2)nc1C1CCN(c2ncnc3[nH]ncc23)CC1,inactive
20,Cc1cc(C)cc(NC(=O)Cc2ccc(OC(C)(C)C(=O)O)cc2)c1,inactive

row,SMILES,Potency
1,c1ccc2c(-c3cnn4cc(-c5ccc(N6CCNCC6)cc5)cnc34)ccnc2c1,2.95 µM (active)
2,CCCCCNC(=O)N1CCC(CN(Cc2ccc(Cl)cc2)Cc2ccc([N+](=O)[O-])s2)C1 (stereo not given),inactive
3,CC(S)C(=O)NCC(=O)O (stereo not given),inactive
4,Cc1c(-c2ccc(O)cc2)n(Cc2ccc(OCCN3CCCCCC3)cc2)c2ccc(O)cc12,inactive
5,Cc1cnc(NC(=O)C2=C(O)c3ccccc3S(=O)(=O)N2C)s1,inactive
6,CS(=O)(=O)OCCCCOS(C)(=O)=O,inactive
7,c1cn2cc(-c3ccc4cn[nH]c4c3)nc(Nc3ccc(N4CCOCC4)cc3)c2n1,10.5 µM (active)
8,c1ccc(CNc2nc(N3CCOc4ccccc43)nc3c2CCCC3)cc1,inactive
9,COc1nc(C)nc(Cl)c1NC1=NCCN1,inactive
10,CCS(=O)(=O)c1cccc(-c2cc(C(=O)NC3CCN(C)CC3)c(C)c3[nH]c4ncc(C)cc4c23)c1,0.934 µM (active)
11,O=C(Nc1ccc(Oc2ccnc3[nH]ccc23)c(F)c1)c1cccn(-c2ccc(F)cc2)c1=O,inactive
12,Cc1cccc(N(C)C(=S)Oc2ccc3ccccc3c2)c1,inactive
13,CN(C)C(=O)c1cc2cnc(Nc3ccc(N4CCNCC4)cn3)nc2n1C1CCCC1,inactive
14,CC#CCn1c(N2CCC[C@@H](N)C2)nc2c1c(=O)n(Cc1nc(C)c3ccccc3n1)c(=O)n2C,inactive
15,CS(=O)(=O)c1ccc(C2=C(c3ccccc3)C(=O)OC2)cc1,inactive
16,CC1(C)CCC(c2ccc(Cl)cc2)=C(CN2CCN(c3ccc(C(=O)NS(=O)(=O)c4ccc(N[C@H](CCN5CCOCC5)CSc5ccccc5)c(S(=O)(=O)C(F)(F)F)c4)cc3)CC2)C1,1.05 µM (active)
17,O=C(Nc1cccnc1)N1CCC(Cc2cccc(Oc3ccc(C(F)(F)F)cn3)c2)CC1,26.3 µM (active)
18,O=C(O)c1ccc(O)c2ncc(N3CCOCC3)cc12,inactive
19,O=C(O)CCC1CCC(c2cc(F)ccc2F)(S(=O)(=O)c2ccc(Cl)cc2)CC1 (stereo not given),inactive
20,CCc1cccc2c3c([nH]c12)[C@@](CC)(CC(=O)O)OCC3,inactive
